The list is not random: actives were taken first. Their share in the collection is about 3.6%.
Pf apPOL inh: Pf-apPOL DNA polymerase inhibition. Recombinant Pf-apPOL, molecular beacon fluorescence, 1.5 h. inhibition, % at 10 µM. hit rate 0.25% among 210,000. AID 1794808
mHTT CaM bind: inhibitors of human mutant huntingtin-calmodulin interaction; P42858; AlphaScreen His-mHTT/GST-CaM binding, luminescence; inhibition, % at 15 µM; hit rate 3.6% among 190,000; AID 1671202;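 further: 0% = both proteins with DMSO and 100% = one protein alone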
* hit, by the source's call; i = inactive; / = not tested or not shown. No stated cut-off is given here; in the data, active means inhibition above about 50%; inactive means the rest.

SMILES	Pf apPOL inh	mHTT CaM bind
Nc1ncnc(SC2=NCCS2)c1[N+](=O)[O-]	0	59*
COCCN1C(=O)CN(C2CCCCC2)C(=O)C1c1ccc(OC)c(OC)c1 (centres undefined)	-15	-5
CC1=NN(c2cccc(Cl)c2)C(=O)/C1=C/c1ccc(-c2ccc(C(=O)O)c(Cl)c2)o1	-6	52*
COc1cc(OC)c(OC)cc1/C=C1\Cc2ccccc2C1=O	-5	0
Cc1ccccc1NC(=O)N1CCC(N2CCN(Cc3ccccc3)C2=O)CC1	-3	0
COc1ccc(N2C(=O)CC(Sc3nc4ccccc4s3)C2=O)cc1 (centres undefined)	-8	29
Cc1sc2ccn(C)c(=O)c2c1C(=O)N1CCCCC1	-3	-7
CCCCC[C@H](C)N1C[C@H](COCc2ccccc2)Oc2cc(N3CC[C@H](O)C3)ccc2S1(=O)=O	-13	96*
Cc1cccc(Nc2nccc(C3CCCN(C(=O)c4ccoc4)C3)n2)c1 (centres undefined)	1	29
COc1ccc(C2=NOC(C(=O)Nc3ccccc3SC)C2)cc1 (centres undefined)	-7	-6
Cc1ccc(CN2CCC(C(=O)N3CCN(c4ccccc4F)CC3)CC2)cc1	-4	16
COc1ccc(-c2oncc2-c2ccc3c(c2)OCCO3)c(O)c1	1	10
COCCN1C(=O)c2ccccc2C(C(=O)Nc2cc(C)ccn2)C1c1cn(C)c2ccccc12 (centres undefined)	-3	54*
COc1cccc(CN2CCc3c(cc(C(=O)NC(C)C)n3C)C2)c1	2	34
c1cnc2nc(SCc3cn4ccccc4n3)[nH]c2c1	-1	-5
COc1ccc(-n2c(=O)c3c4c(sc3n3cnnc23)CCCC4)cc1	1	7
Cc1ccc(/C=C2\CS/C(=C\c3ccc(C)o3)C2=O)o1	3	100*
CCOC(=O)N1CCN(C(=O)Cc2csc(NC(=O)c3cnccn3)n2)CC1	-14	4
Cc1ccc(C)c(C2=NN(C(=O)CN3CCOCC3)C(c3ccccc3F)C2)c1 (centres undefined)	-2	62*
COc1ccc2oc(C)c(C(=O)O)c2c1	3	0
CCN1CCN(C(=O)CCC2CCCN(C(=O)Nc3ccc(C)cc3)C2)CC1 (centres undefined)	-6	35
O=C1NC(c2cccs2)Nc2sc3c(c21)CCCC3 (centres undefined)	-2	7
C=CS(=O)(=O)c1ccc(C)cc1	1	/
CCc1ccc(NC(=O)C2CC3CCCN3C23C(=O)N(C)c2ccccc23)cc1 (centres undefined)	-1	9
CC=C1C(=O)CC2C3CCC4=CC(=O)CCC4(C)C3CCC12C (centres undefined)	-12	/
SMILES	Pf apPOL inh	mHTT CaM bind
O=C(NCc1csc(-c2cccs2)n1)C1CCN(C(=O)c2cccc(Cl)c2)CC1	-8	15
O=C(Nc1ccc(-c2nc3ccccc3s2)c(O)c1)c1ccccc1	97*	-13
CCc1nc2c(c(=O)n1CC(=O)NC1CCCCC1)CN(Cc1ccccc1)CC2	4	-1
O=C(Cc1cccc(F)c1)N1CCCC1c1ccccc1F (centres undefined)	-2	-8
Cc1ccc(-c2ccc(C=O)o2)c(Br)c1	-7	-8
COc1ccc(N2CCN(CC(O)COc3c(OC)cccc3OC)CC2)cc1 (centres undefined)	-6	7
C(=Nc1cccnc1)c1c[nH]c2ccccc12	/	16
CCN(CC)S(=O)(=O)c1ccc(C(=O)Nc2nnc(-c3ccc(OC)cc3OC)o2)cc1	-12	3
CC1=NN(c2ccccc2)C(=O)/C1=C/c1ccc(Oc2ccc([N+](=O)[O-])cc2[N+](=O)[O-])cc1	0	52*
Oc1ccc(-c2csc(Nc3ccccn3)n2)c(O)c1	2	96*
Cc1ccccc1CNc1ccc2c(c1)OCO2	6	91*
O=C(Cc1ccc(F)cc1)NC1(c2nc(-c3cccnc3)no2)CCCCC1	-3	4
COc1ccccc1CC(=O)Nc1ccc2c(c1)OCO2	-4	7
CCOc1ccc(C(=O)Nc2cc(-c3nc4ncccc4o3)ccc2C)cc1Cl	-2	-2
CCOc1ccc(NC(=O)C(C)Sc2nnc(C(c3ccccc3)c3ccccc3)n2C)cc1 (centres undefined)	82*	12
CSc1nnc(-c2nn(C)c3c2CN(C(=O)c2ccc(C#N)cc2)CC3)n1C	-4	-2
Cc1[nH]nc(-c2ccc(O)c(C)c2O)c1Oc1ccc(F)cc1	8	55*
CCOCCCNC(=O)C1CCN(c2nnc3c(Cl)cccn23)CC1	-5	1
COc1ccc(Cl)cc1C(=O)Oc1cc(C)[nH]c(=O)c1[N+](=O)[O-]	-4	-5
O=C(CCS(=O)(=O)Cc1ccccc1Cl)NCc1ccco1	-13	-7
Cc1cc2c(cc(C(=O)NCc3ccccn3)n2CC2CCC2)s1	-2	57*
COC(=O)[C@H](C(C)C)N(CCCc1cn(Cc2ccc(C)cc2)nn1)S(=O)(=O)c1ccccc1Br	-1	93*
CC1CCCN(CCCNC(=O)c2cc3c(s2)CN(C(C)C)C3)C1 (centres undefined)	2	1
Cc1cc2ncn(CC(O)COc3c(C)cccc3C)c2cc1C (centres undefined)	-6	46
CCN1c2cc(C)ccc2-n2cccc2C12CCN(C(=O)c1ccc3c(c1)OCO3)CC2	-4	66*
SMILES	Pf apPOL inh	mHTT CaM bind
Cc1c(C)c2cc3c(-c4ccccc4)coc3cc2oc1=O	60*	-7
N#Cc1cccc(N2C(=O)c3ccc(-c4nc5ccccc5c(=O)o4)cc3C2=O)c1	-3	-2
COc1ccc(C2=NN(C(=O)CN3CCOCC3)C(c3ccc(C)cc3C)C2)cc1 (centres undefined)	-4	50
O=S(=O)(CCCOc1ccc(F)cc1)NCc1cccnc1	-7	-10
Cc1cccc([C@H]2[C@@H]3C=CCC[C@@]3(C)C(=O)N2Cc2ccccc2)c1	-6	5
CC(=NCCCN1CCOCC1)c1c(-c2ccccc2)[nH]n(-c2nc3ccccc3s2)c1=O	-3	51*
COc1cc(C)nc2ccc(NC(=O)Nc3ccc(Cl)cc3)cc12	3	25
COc1cccc(Nc2ccc3noc4c3c2C(=O)c2ccccc2-4)c1	-23	58*
CCC(=O)N1CCc2c(c(C(=O)NCc3ccccc3)nn2C)C1	-5	-6
CCC(Sc1nc2ccccc2o1)C(=O)Nc1nnc(C)s1 (centres undefined)	85*	0
Cc1cccc(C2c3cccn3CCN2C(=O)CC(=O)NC(C)C)c1 (centres undefined)	1	40
Oc1ccc(/C=N\Nc2nncn2/N=C\c2ccc(O)c(O)c2)cc1O	/	i
